From PubChem BioAssay (Tox21)
A number with no mark means an inactive call. Inconclusive results are not listed. Entries that show only a call come without a potency. Active and inactive are the calls of the source. Unless noted, the call rests on the fitted dose curve; in most records, active means well fitted curve in the direction sought with a large enough effect in the repeat runs; inconclusive means weak or mixed curves; inactive means no such curve, though single readings can be large; an effect the other way counts as inactive or inconclusive.

Columns and labels:
[1] = qHTS assay for small molecule agonists of the p53 signaling pathway (AID 651631; calls by dose curve; further: nearly all actives have a fitted effect of over 15% in size)
How it was run: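 HCT-116 p53RE-bla reporter line, 16 h compound treatment at 37 °C, then fluorescence after 2 h with B/G FRET substrate.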

[2] = qHTS assay for small molecules that induce genotoxicity in human embryonic kidney cells expressing luciferase-tagged ATAD5 (AID 651632); further: nearly all actives have a fitted effect of over 15% in size
How it was run: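 A rise in luciferase signal from ATAD5-tagged HEK293T cells marks genetic stress. Cells were exposed to compounds for 16 hr at 37C, 5% CO2, then luciferase was quantified after a 30 min room-temperature incubation with Amplite.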

[3] = qHTS assay for small molecule agonists of the p53 signaling pathway - cell viability (AID 651633; calls by dose curve;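 further: p53RE-bla HCT reporter cells with a stable beta-lactamase p53 reporter; series mostly up to about 83 µM; nearly all actives have a fitted effect of over 30% in size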)
How it was run: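 p53RE-bla cells, seeded at 4,000 per well and rested 5 h at 37 C/5% CO2, received compounds in DMSO for 16 h at 37 C. CellTiter-Glo was then added, and luminescence was read after 30 min at room temperature to gauge cytotoxicity.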

[4] = qHTS assay for small molecules that induce genotoxicity in human embryonic kidney cells expressing luciferase-tagged ATAD5 - cell viability (AID 651634; calls by dose curve; further: nearly all actives have a fitted effect of over 25% in size)
How it was run: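 Cytotoxicity counter-readout: after 15.5 hr compound treatment at 37C, live-cell protease activity in ATAD5-luciferase HEK293T cells measured by CellTiter-Fluor fluorescence, 30 min development at 37C.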

[5] = qHTS assay for small molecule disruptors of the mitochondrial membrane potential - cell viability (AID 720634; calls by dose curve;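 further: human HepG2 liver cancer cells; series mostly up to about 83 µM; nearly all actives have a fitted effect of over 20% in size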)
How it was run: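 Cytotoxicity was quantified from ATP content by CellTiter-Glo luminescence in the same wells as the MMP dye read-out. HepG2 (2,000 cells/well) were plated overnight and exposed to compounds for 1 hr at 37 C.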

[6] = qHTS assay to test for compound auto fluorescence at 590 nm (red) in HepG2 cells (AID 720674)
How it was run: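 Intrinsic compound fluorescence in the red window (Ex/Em 540/590 nm) is measured in attached HepG2 cells exposed for 1 hr, DMSO vehicle as baseline, benchmarked to Rose Bengal sodium.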

[7] = qHTS assay to test for compound auto fluorescence at 535 nm (green) in HepG2 cells (AID 720675)
[8] = qHTS assay to test for compound auto fluorescence at 460 nm (blue) in HEK293 cells (AID 720678)
How it was run: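 Auto fluorescence in the blue band was quantified as triamterene equivalency. HEK293 cells were seeded at 2,000/well, dosed after a 4-5 hr attachment, and kept overnight at 37C before the 405/460 nm reading.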

[9] = qHTS assay to test for compound auto fluorescence at 590 nm (red) in HEK293 cells (AID 720679)
How it was run: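 Autofluorescence equivalency to Rose Bengal sodium, 540/590nm, in HEK293 cells exposed overnight to 23 nL compound per well.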

[10] = qHTS assay to test for compound auto fluorescence at 535 nm (green) in HEK293 cells (AID 720680)
[11] = qHTS assay to test for compound auto fluorescence at 460 nm (blue) in HEK293 cell free culture (AID 720681)
How it was run: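 Test compounds were pinned into cell-free culture medium (DMEM with 10% FBS) and fluorescence was read directly at Ex/Em 405/460 nm. Signals were expressed as fluorescence equivalents of triamterene, with DMSO vehicle as control.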

[12] = qHTS assay to test for compound auto fluorescence at 535 nm (green) in HEK293 cell free culture (AID 720682)
How it was run: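 Steps: dispense DMEM/10% FBS into empty wells; pin in compound or DMSO; measure fluorescence at 485/535 nm. Values are fluorescein equivalents.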

[13] = qHTS assay to test for compound auto fluorescence at 590 nm (red) in HEK293 cell free culture (AID 720683)
How it was run: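 Tox21 10K library compounds were pinned into cell-free DMEM with 10% FBS and fluorescence was read at excitation 540 nm. Activity is expressed as Rose Bengal sodium equivalency.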

[14] = qHTS assay to test for compound auto fluorescence at 460 nm (blue) in HepG2 cell free culture (AID 720685)
How it was run: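 Cell-free plates of MEM plus 10% FBS received 23 nL compound or DMSO vehicle; blue-channel (405/460 nm) intensity scored against triamterene as reference fluorophore.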

[15] = qHTS assay to test for compound auto fluorescence at 535 nm (green) in HepG2 cell free culture (AID 720686)
[16] = qHTS assay to test for compound auto fluorescence at 460 nm (blue) in HepG2 cells (AID 720687)
How it was run: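 Cells (2,000/well in MEM with 10% FBS) attached overnight at 37 C, then were exposed to compound or DMSO for 1 hr at 37 C, 5% CO2. Fluorescence read at Ex/Em 405/460 nm, expressed as triamterene-equivalent signal.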

[17] = biological target: Glucocorticoid receptor (Homo sapiens) (UniProt P04150); experiment: qHTS assay to identify small molecule agonists of the glucocorticoid receptor (GR) signaling pathway (AID 720691; active means well fitted activation curve with a large enough effect in the signal ratio in the repeat runs, not every such curve was filed as active; the % refers to the signal ratio)
How it was run: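 Agonist-mode qHTS in HeLa cells stably expressing a glucocorticoid-response-element beta-lactamase reporter. Fluorescence intensity read with FRET substrate (2 h, room temperature) after 18 h compound treatment at 37 C.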

[18] = qHTS assay for small molecule disruptors of the mitochondrial membrane potential (AID 720635)
How it was run: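 HepG2 cells (2,000/well) attached overnight at 37C, then took compound for 1 hr at 37C, 5% CO2. Mito-MPS dye was added for 30 min; fluorescence was read at 490/535 nm (monomers) and 540/590 nm (aggregates).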

[19] = qHTS assay to test for compound auto fluorescence at 590 nm (red) in HepG2 cell free culture (AID 720684)
How it was run: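 Ex 540 / Em 590 nm read of compound in cell-free MEM (10% FBS). Rose Bengal sodium reference.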

[20] = biological target: Glucocorticoid receptor (Homo sapiens) (UniProt P04150); experiment: qHTS assay to identify small molecule antagonists of the glucocorticoid receptor (GR) signaling pathway (AID 720692; active means well fitted inhibition curve with a large enough effect in the signal ratio in the repeat runs, not every such curve was filed as active; the % refers to the signal ratio; further: potency means the concentration at half of the fitted maximal effect)
How it was run: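 Inhibition of dexamethasone-driven (5 nM final) beta-lactamase expression was measured in GRE-reporter HeLa cells over 18 h at 37C. Fluorescence was read after 2 h with the B/G FRET substrate at room temperature.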

Sequence of Glucocorticoid receptor (Homo sapiens) (P04150 whole entry, looked up): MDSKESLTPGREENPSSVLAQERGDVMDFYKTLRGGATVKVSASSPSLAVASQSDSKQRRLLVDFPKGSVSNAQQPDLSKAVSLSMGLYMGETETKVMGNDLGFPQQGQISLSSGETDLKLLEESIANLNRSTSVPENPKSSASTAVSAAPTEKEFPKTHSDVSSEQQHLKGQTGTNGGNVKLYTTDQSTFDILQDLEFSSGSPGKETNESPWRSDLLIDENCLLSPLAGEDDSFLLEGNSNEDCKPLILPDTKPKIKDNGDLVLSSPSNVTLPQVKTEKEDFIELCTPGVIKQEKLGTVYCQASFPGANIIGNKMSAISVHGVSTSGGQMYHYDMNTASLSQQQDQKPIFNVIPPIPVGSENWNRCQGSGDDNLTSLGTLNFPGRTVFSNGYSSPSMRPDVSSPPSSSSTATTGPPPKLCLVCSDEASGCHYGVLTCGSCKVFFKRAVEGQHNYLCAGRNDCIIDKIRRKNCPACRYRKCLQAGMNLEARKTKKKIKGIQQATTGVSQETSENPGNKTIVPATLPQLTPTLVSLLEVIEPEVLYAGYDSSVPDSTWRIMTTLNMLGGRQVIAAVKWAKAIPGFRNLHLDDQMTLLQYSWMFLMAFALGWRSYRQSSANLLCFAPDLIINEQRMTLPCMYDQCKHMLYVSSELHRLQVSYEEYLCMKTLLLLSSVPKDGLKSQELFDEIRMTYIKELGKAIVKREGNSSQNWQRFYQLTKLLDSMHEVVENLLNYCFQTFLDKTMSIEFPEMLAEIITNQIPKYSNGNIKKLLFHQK

Compound	Potency [1]	Potency [2]	Potency [3]	Potency [4]	Potency [5]	outcome [6]	outcome [7]	Potency [8]	outcome [9]	outcome [10]	Potency [11]	outcome [12]	outcome [13]	outcome [14]	outcome [15]	outcome [16]	Potency [17]	Potency [18]	outcome [19]	Potency [20]
CC(CN=Cc1ccccc1O)N=Cc1ccccc1O (stereo not given)	inactive	inactive	inactive	inactive	inactive	inactive	inactive	inactive	inactive	inactive	inactive	inactive	inactive	inactive	inactive	inactive	inactive	–	–	–
CCCCCCC/C=C/C=O	inactive	inactive	inactive	inactive	inactive	inactive	inactive	inactive	inactive	inactive	inactive	inactive	inactive	inactive	inactive	inactive	inactive	–	–	–
CC1(C)CC(=O)CC(C)(C)N1	inactive	inactive	inactive	inactive	–	inactive	inactive	inactive	inactive	inactive	inactive	inactive	–	inactive	inactive	inactive	inactive	inactive	inactive	inactive
C/C=C1\[C@H]2C=C(C)C[C@]1(N)c1ccc(=O)[nH]c1C2	inactive	inactive	inactive	inactive	inactive	inactive	inactive	inactive	inactive	inactive	inactive	inactive	inactive	inactive	inactive	inactive	inactive	–	inactive	inactive
COc1cc(C)c(Cc2cnc(N)nc2N)cc1OC	inactive	inactive	inactive	inactive	inactive	inactive	inactive	inactive	inactive	inactive	inactive	inactive	inactive	–	inactive	inactive	inactive	–	inactive	inactive
C/C(=C\C(C)CC(C)CC(C)C)C1CC(=O)OC1=O (stereo not given)	inactive	inactive	inactive	inactive	inactive	inactive	inactive	inactive	inactive	inactive	inactive	inactive	inactive	inactive	inactive	inactive	inactive	–	–	24.6 µM (active)
CC(C)(O)C(=O)O	inactive	inactive	inactive	inactive	inactive	inactive	inactive	inactive	–	inactive	inactive	inactive	inactive	inactive	inactive	inactive	inactive	–	inactive	inactive
Cc1cc(N)n(-c2ccccc2)n1	inactive	inactive	inactive	inactive	–	inactive	inactive	inactive	inactive	inactive	inactive	inactive	inactive	inactive	inactive	inactive	–	–	inactive	–
C=CC(C)(O)CC/C=C(/C)CCC=C(C)C (stereo not given)	inactive	inactive	inactive	inactive	inactive	inactive	inactive	inactive	–	inactive	inactive	inactive	inactive	–	inactive	inactive	inactive	–	inactive	inactive
[O-][n+]1ccc(Cl)cc1	inactive	inactive	inactive	inactive	inactive	inactive	inactive	inactive	inactive	inactive	inactive	inactive	inactive	–	inactive	inactive	inactive	–	inactive	inactive
Clc1cc(Cl)c2c(c1)N=C1CCCCCN1C2	inactive	inactive	inactive	inactive	inactive	inactive	inactive	inactive	inactive	inactive	inactive	inactive	inactive	–	inactive	inactive	inactive	–	–	inactive
O=C(O)c1cc(C(=O)O)c(C(=O)O)cc1C(=O)O	inactive	inactive	inactive	inactive	inactive	inactive	inactive	inactive	–	inactive	inactive	inactive	inactive	inactive	inactive	inactive	inactive	–	inactive	inactive
CCCCCO	inactive	inactive	inactive	inactive	inactive	inactive	inactive	inactive	inactive	inactive	inactive	inactive	inactive	inactive	inactive	inactive	inactive	–	–	inactive
O=C1CCCN1CCO	inactive	inactive	inactive	inactive	inactive	inactive	inactive	inactive	inactive	inactive	inactive	inactive	–	inactive	inactive	inactive	inactive	–	inactive	inactive
CCC(CC)C(=O)O	inactive	inactive	inactive	inactive	inactive	inactive	inactive	inactive	inactive	inactive	inactive	inactive	inactive	–	inactive	inactive	inactive	–	inactive	inactive
